From the supplement of paper PMC11417369
± gives the standard deviation of the averaged measurements. Over roughly 25,000 sequences, “ln(normalized median fluorescence intensity)” has its median near 10; the highest 2% begin near 12. What follows is part of a selection rich in the highest values, with near analogues and random picks from the rest.

These sequences were tested on PfAP2-G AP2 domain (GST-tagged) (assay: gcPBM binding intensity (ln(normalized median fluorescence intensity)); higher = stronger DNA binding).
Method in brief: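 An Agilent 4 × 180k array carrying primer-extended double-stranded 36-bp intergenic genomic probes and negative controls received GST-tagged P. falciparum DNA-binding domains expressed in E. coli, about 25 μg on average, for 1 h. The binding buffer contained 1× PBS, 1% milk, 0.2 mg/ml BSA, 0.5% salmon testes DNA and 0.03% Triton X-100. Binding intensity is the top Masliner-normalised natural-log median intensity across replicate spots of either probe orientation, read after Alexa488 anti-GST antibody staining and a 488 nm scan.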

Sequence	gcPBM binding intensity (ln)
TATATACATATATGTACACACATTACAGATGTACAT [CACACA_site966]	11.7 ± 0.93
AAATATATATTCAAAAGTACACAATTTGTTAATAAT [XGTACX_site8917]	11.4 ± 0.82
ATTTCTAAATGTTGGTGTACGTTTTTTTATAACCTT [XGTACX_site1752]	11.6 ± 1.1
TGAGTTCAACAAAGACGTACAAAACCAAAAATATAA [XGTACX_site8931]	11.6 ± 0.93
ATTTTTTTTTTTTTTTTGGGGGGGTATACTTTTAAA [CACACA_negctrl_site1020]	11.9 ± 0.77
AATATGGTTATATATATATATATATATATATATATT [GTGCAC_negctrl_site566]	9.67 ± 0.071
TATTTTTACCCATAAAGTACACATAAATATAAAATA [XGTACX_site177]	11.5 ± 1
TAATAAAAAATATATACACACAAATAAATAAATAAA [CACACA_site4037]	9.77 ± 0.071
TTTTTCTTACATGAGTGTACACACTTTTTTTCAGAA [XGTACX_site138]	11.7 ± 0.83
ACTTGACACGGACACACACACATATATAAAAAAAAA [CACACA_site4576]	11.2 ± 0.91
TTTGAAAAAAATTAATGTACATTTGAAATGACATAT [XGTACX_site3902]	10.8 ± 0.52
TTAACCACTAAAAGTACACACATATATACATATATA [CACACA_site3912]	11.4 ± 0.92
AAAATAACGAGTCAAACACACATATATATATATATA [CACACA_site2039]	10.1 ± 0.25
GGTATATAAAAATATTGTACTTAAAAAAATATGTAT [XGTACX_site6253]	11.4 ± 0.99
AATAGTAATTTGAATACACACAATAATATATTTATA [CACACA_site7055]	9.96 ± 0.042
TATTACCCATATTATACACACATATATTATATATAT [CACACA_site1567]	10.3 ± 0.2
ATTTAAATAATATGTACACACATTTAAAAAGTTATA [CACACA_site7347]	11.6 ± 0.94
ACATACATACACCCACGTACGTACCGAAACACCACC [XGTACX_site1212]	11.7 ± 1.1
TTTTTTTTTTTTAGAGTACACACTTTTTTACATTTA [CACACA_site3836]	11.4 ± 0.83
TATTTTACACATTTACGTACATAAATATATATATAT [XGTACX_site8788]	11.6 ± 0.95
TATTTATAAAAATATACACACATACAAATATGCATA [CACACA_site4555]	9.815 ± 0.007
AAAAAACACCCATACACACACACACCGATATATATA [CACACA_site5808]	10.1 ± 0.18
TATTTATACTAATATGCATGTAATCGAAATACAGCT [TGCATGCA_site457]	9.685 ± 0.078
ATTAAAAACGGGTGTACACATATATAAATATATATA [CACACA_site4539]	11.7 ± 0.89
TTTTTTTTTTTTTAATGTACCCATGGGCACATAGGT [XGTACX_site486]	11.4 ± 1
TCCTAATGCTACCACACACACAAAAACAAATAATAA [CACACA_site2610]	10.5 ± 0.57
